From PubChem BioAssay AID504334 (NMMLSC, 2011) come the findings set out here.

Values without a mark were called inactive.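 The calls were made as follows: active = response relative to DMSO over 150%; inconclusive = yeast strain with under 70 recorded events; inactive = the rest.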

This experiment is described as follows: AGP1-GFP expression modulators, hit retest, confirmation, cell-based, flow cytometry, S. cerevisiae, cherry pick set 3 (AID 504334).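 Also: median GFP fluorescence per well by flow cytometry over the all cells gate; ratio of sample to mean DMSO control signal so DMSO = 100% not 0%.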 The settings on record: S. cerevisiae AGP1-GFP strain, 3 h, at 10 µM, stronger effect = higher value. On the technique in general: In flow cytometry, cells or beads pass a laser one at a time.
Consider `C/C(O)=C(\C#N)C(=O)Nc1cc(Br)ccc1Br`, for which the percent response vs DMSO was 100%.

On to `CN(C)C(=O)Oc1ccc(Cl)c2cccnc12`, for which the percent response vs DMSO is 93.4%.

Turning to `CN(C)C(=O)Oc1ccnc2cc(Cl)ccc12`, the percent response vs DMSO is 104%.

With `CN1CCN(c2ncnc3ccc(Br)cc23)CC1`, the percent response vs DMSO was 103%.

On to `CCN1CCN(c2ncnc3ccc(Br)cc23)CC1`, for which the percent response vs DMSO was 99.8%.

For the molecule `Cc1ccc2c(c1N)C(=O)c1ccccc1C2=O`, the percent response vs DMSO was 105%.
